Measured values taken from the supplement of paper PMC6089552.
Hit rate of the full screen: of about 3,200 compounds, about 300 (9.4%) showed activity. The sample holds actives, similar compounds and a random draw of the others, so the mix is not that of the screen.

Tested on: A673/TR/shEF
Assay: cell viability (LOESS-normalised, relative to median of negative controls) (log2 ratio); higher = more viable cells (less compound effect), active = hit call of the paper (over 3 MAD below the median)
Settings: treatment time: 72 h
Method in brief: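 Viability of A673/TR/shEF Ewing sarcoma cells was determined by CellTiter-Glo luminescence. The cells, at 1,500 per well in 384-well plates, were grown with or without doxycycline from 24 h before compound addition to switch on EWS-FLI1 shRNA knockdown, then exposed for three days to library compounds at two or more concentrations or to DMSO controls. Signals were LOESS-corrected plate by plate, normalised to the negative-control median and log2-transformed.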

[1] = 0.25 µM, library screen: screen1, EWS-FLI1 expression: high (no doxycycline)
[2] = 0.25 µM, library screen: screen1, EWS-FLI1 expression: low (doxycycline-induced shRNA knockdown)
[3] = 2.5 µM, library screen: screen1, EWS-FLI1 expression: high (no doxycycline)
[4] = 2.5 µM, library screen: screen1, EWS-FLI1 expression: low (doxycycline-induced shRNA knockdown)
[5] = 0.25 µM, library screen: screen2, EWS-FLI1 expression: high (no doxycycline)
[6] = 0.25 µM, library screen: screen2, EWS-FLI1 expression: low (doxycycline-induced shRNA knockdown)
[7] = 2.5 µM, library screen: screen2, EWS-FLI1 expression: high (no doxycycline)
[8] = 2.5 µM, library screen: screen2, EWS-FLI1 expression: low (doxycycline-induced shRNA knockdown)
[9] = 0.025 µM, library screen: screen2, EWS-FLI1 expression: high (no doxycycline)
[10] = 0.025 µM, library screen: screen2, EWS-FLI1 expression: low (doxycycline-induced shRNA knockdown)
[11] = 25 µM, library screen: screen2, EWS-FLI1 expression: high (no doxycycline)
[12] = 25 µM, library screen: screen2, EWS-FLI1 expression: low (doxycycline-induced shRNA knockdown)

Measured: cell viability (log2)

COc1ccc(CN2CCN(Cc3cccc(F)c3)CC2)cc1
inactive: [1] 0.0679 | [2] 0.104 | [3] 0.124 | [4] 0.0696

Nc1ncnc2c1ncn2[C@@H]1O[C@@H]2COP(O)(=S)O[C@H]2[C@H]1O (stereo not given in full)
inactive: [5] 0.205 | [6] 0.149 | [7] 0.079 | [8] 0.148

CSc1nc(NC(C)C)nc(NC(C)C)n1
inactive: [1] 0.0904 | [2] -0.0688 | [3] 0.0234 | [4] 0.0938

CNC(=O)O/N=C(\C)SC
inactive: [1] 0.0466 | [2] 0.0661 | [3] 0.0904 | [4] 0.143

O=C1C=C2C(=CCOC2O)O1 (stereo not given)
inactive: [2] 0.05
active: [1] -0.259 | [3] -2.95 | [4] -0.992

C=CCN1CC[C@@]2(C)c3cc(O)ccc3CC1[C@@H]2C
inactive: [5] 0.194 | [6] 0.135 | [7] 0.028 | [8] 0.047

N#C[C@H](O[C@@H]1O[C@H](CO[C@@H]2O[C@H](CO)[C@@H](O)[C@H](O)[C@H]2O)[C@@H](O)[C@H](O)[C@H]1O)c1ccccc1
inactive: [9] 0.166 | [10] 0.0523 | [1] 0.122 | [2] -0.00438 | [5] 0.174 | [6] 0.00657 | [3] 0.113 | [4] 0.0319 | [7] 0.1 | [8] 0.0264 | [11] 0.202 | [12] 0.0554

CC(=O)[C@H]1CC[C@H]2[C@@H]3CC[C@H]4C[C@H](O)CC[C@]4(C)[C@H]3CC[C@]12C
inactive: [5] 0.267 | [6] 0.093 | [7] 0.266 | [8] 0.165

CC(=O)[C@H]1CC[C@H]2[C@@H]3CC[C@H]4C[C@H](O)CC[C@]4(C)[C@H]3C(=O)C[C@]12C
inactive: [5] 0.0616 | [6] 0.101
active: [7] -2.77 | [8] -0.524

CC(=O)[C@H]1CC[C@H]2[C@@H]3CC[C@H]4C[C@@H](O)CC[C@]4(C)[C@H]3CC[C@]12C
inactive: [1] 0.0984 | [2] 0.068 | [3] 0.0674 | [4] 0.135

CNC(=O)Oc1cccc2c1OC(C)(C)C2
inactive: [1] 0.0513 | [2] 0.0685 | [3] 0.07 | [4] 0.106

ClC1=C(Cl)[C@]2(Cl)[C@@H]3[C@@H]4C[C@@H]([C@H]5O[C@@H]45)[C@@H]3[C@@]1(Cl)C2(Cl)Cl
inactive: [1] 0.163 | [2] 0.0877 | [3] 0.115 | [4] 0.192

CC(=O)OC1CCC23C(=O)OC45CCC(C6=CC(=O)OC6)C4(C)CCC2C5CCC3(O)C1 (stereo not given)
inactive: [1] -0.0349 | [2] -0.171
active: [3] -1.11 | [4] -1.12

CC(=O)O[C@H]1CC[C@]2(C=O)C3CC[C@]4(C)[C@@H](C5=CC(=O)OC5)CC[C@]4(O)C3CC[C@]2(O)C1 (stereo not given in full)
inactive: [1] 0.0163 | [2] -0.145
active: [3] -1.12 | [4] -1.15

CC(=O)O[C@H]1CC[C@@]2(C)C(=CCC3C2CC[C@]2(C)C(=O)CCC32)C1 (stereo not given in full)
inactive: [1] 0.0955 | [2] 0.0874 | [3] 0.042 | [4] 0.106

C[C@]12CC[C@H]3[C@@H](CC[C@]4(O)C[C@@H](O)CC[C@]34C=O)[C@@]1(O)CC[C@@H]2C1=CC(=O)OC1
inactive: [1] 0.0251 | [2] -0.17
active: [3] -1.21 | [4] -1.3

NCCC(O)C(=O)NC1CC(N)C(OC2OC(CN)C(O)C(O)C2N)C(OC2OC(CO)C(O)C2O)C1O (stereo not given)
inactive: [1] 0.0254 | [2] -0.0377 | [3] 0.12 | [4] -0.0236

CCN1C[C@]2(C)CC[C@H](O)[C@]34C1[C@H](C[C@H]23)[C@@]1(O)C[C@H](OC)[C@H]2C[C@@H]4[C@@H]1[C@H]2O
inactive: [5] 0.0509 | [6] 0.0197 | [7] 0.0295 | [8] 0.0503

COC(=O)COc1ccc(Cl)cc1Cl
inactive: [1] 0.022 | [2] -0.0423 | [3] 0.11 | [4] 0.0409

COc1cccc(CN2CCN(Cc3cccc(F)c3)CC2)c1
inactive: [1] 0.0335 | [2] 0.131 | [3] 0.0329 | [4] 0.0279

C[C@@H]1CC[C@@]2(NC1)O[C@H]1C[C@H]3[C@@H]4CC=C5C[C@@H](O)CC[C@]5(C)[C@H]4CC[C@]3(C)[C@H]1[C@@H]2C
inactive: [9] 0.0804 | [10] 0.071 | [1] 0.101 | [2] 0.14 | [5] 0.194 | [6] 0.0802 | [3] 0.13 | [4] 0.0856 | [7] 0.106 | [8] 0.133 | [11] 0.0875 | [12] 0.0211
